From PubChem BioAssay (Tox21)
Records with an inconclusive call do not appear. Activity calls are given as the source filed them. The call rests on the fitted dose curve; in most records, active means well fitted curve in the direction sought with a large enough effect in the repeat runs; inconclusive means weak or mixed curves; inactive means no such curve, though single readings can be large; an effect the other way counts as inactive or inconclusive.

Tests used:
[1] = A CellTox Green Cytotoxicity Assay to monitor cytotoxicity in HEK293 cells - 40 hour (AID 1224871); further: nearly all actives have a fitted effect of over 45% in size
Outline: (§1)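 HEK293 cells premixed with CellTox Green dye were seeded at 600 cells/well and left 5 h at 37 C/5% CO2 before pin transfer of 23 nL compound in DMSO. Fluorescence from dye bound to dead-cell DNA was read during 40 h treatment.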

[2] = qHTS RealTime-Glo MT Cell Viability Assay in HEK293 cells - 16 hour (AID 1224872); further: top concentration of the series differs between compounds; nearly all actives have a fitted effect of over 50% in size
Outline: (§2)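 Reads taken at 0, 8, 16, 24, 32 and 40 h from the same wells. HEK293 cells (600/well) carried RealTime-Glo reagents from seeding, with compound added after a 5 h settle at 37 C.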

[3] = qHTS RealTime-Glo MT Cell Viability Assay in HepG2 cells - 8 hour (AID 1224873); further: nearly all actives have a fitted effect of over 55% in size
Outline: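 HepG2 cells mixed with RealTime-Glo MT reagents (NanoLuc plus cell-permeant prosubstrate) were seeded at 600 cells/well, incubated 5 h at 37 C/5% CO2, then pinned with compounds in DMSO; nonlytic luminescence tracked viability during 40 h treatment.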

[4] = qHTS RealTime-Glo MT Cell Viability Assay in HEK293 cells - 40 hour (AID 1224874); conditions: RealTime-Glo luminescence; max response: active compounds read low; further: nearly all actives have a fitted effect of over 50% in size
Outline: (§3)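 HEK293 cells mixed with RealTime-Glo reagents (NanoLuc plus cell-permeant prosubstrate) at 600 cells/well, preincubated 5 h at 37 C/5% CO2, then given 23 nL compound in DMSO. Nonlytic luminescence from viable cells was read at 0, 8, 16, 24, 32 and 40 h.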

[5] = A CellTox Green Cytotoxicity Assay to monitor cytotoxicity in HEK293 cells - 24 hour (AID 1224875); further: series mostly up to about 77 µM; nearly all actives have a fitted effect of over 45% in size
Outline: as §1

[6] = A CellTox Green Cytotoxicity Assay to monitor cytotoxicity in HepG2 cells - 16 hour (AID 1224876); further: nearly all actives have a fitted effect of over 45% in size
Outline: (§4)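 HepG2 cells were seeded together with the CellTox Green dye at 600 cells/well, left 5 h at 37 C/5% CO2, then given compounds in DMSO. Fluorescence from dye bound to dead-cell DNA was read repeatedly over 40 h of treatment at 37 C.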

[7] = qHTS RealTime-Glo MT Cell Viability Assay in HepG2 cells - 32 hour (AID 1224877); further: nearly all actives have a fitted effect of over 55% in size; further: potency means the concentration at half of the fitted maximal effect
Outline: (§5)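 HepG2 suspension premixed with RealTime-Glo reagents is plated at 600 cells per well and left 5 h at 37 C/5% CO2. Compounds in DMSO then go in, and bioluminescence reflecting viable cell number is recorded over 40 h.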

[8] = A CellTox Green Cytotoxicity Assay to monitor cytotoxicity in HepG2 cells - 24 hour (AID 1224878); further: nearly all actives have a fitted effect of over 45% in size
Outline: as §4

[9] = A CellTox Green Cytotoxicity Assay to monitor cytotoxicity in HepG2 cells - 40 hour (AID 1224879); further: nearly all actives have a fitted effect of over 40% in size
Outline: as §4

[10] = qHTS RealTime-Glo MT Cell Viability Assay in HEK293 cells - 0 hour (AID 1224880)
Outline: as §3

[11] = A CellTox Green Cytotoxicity Assay to monitor cytotoxicity in HEK293 cells - 32 hour (AID 1224881); further: nearly all actives have a fitted effect of over 40% in size
Outline: as §1

[12] = A CellTox Green Cytotoxicity Assay to monitor cytotoxicity in HepG2 cells - 0 hour (AID 1224882); further: nearly all actives have a fitted effect of over 35% in size
Outline: as §4

[13] = A CellTox Green Cytotoxicity Assay to monitor cytotoxicity in HepG2 cells - 32 hour (AID 1224883); further: nearly all actives have a fitted effect of over 50% in size
Outline: as §4

[14] = A CellTox Green Cytotoxicity Assay to monitor cytotoxicity in HEK293 cells - 8 hour (AID 1224884); further: nearly all actives have a fitted effect of over 35% in size
Outline: as §1

[15] = qHTS RealTime-Glo MT Cell Viability Assay in HepG2 cells - 16 hour (AID 1224885); further: nearly all actives have a fitted effect of over 50% in size
Outline: as §5

[16] = qHTS RealTime-Glo MT Cell Viability Assay in HEK293 cells - 24 hour (AID 1224886)
Outline: as §2

[17] = qHTS RealTime-Glo MT Cell Viability Assay in HEK293 cells - 8 hour (AID 1224887)
Outline: as §3

[18] = qHTS RealTime-Glo MT Cell Viability Assay in HepG2 cells - 0 hour (AID 1224889); further: nearly all actives have a fitted effect of over 50% in size
Outline: as §5

[19] = A CellTox Green Cytotoxicity Assay to monitor cytotoxicity in HEK293 cells - 16 hour (AID 1224888); further: nearly all actives have a fitted effect of over 35% in size
Outline: as §1

[20] = A CellTox Green Cytotoxicity Assay to monitor cytotoxicity in HepG2 cells - 8 hour (AID 1224890); further: nearly all actives have a fitted effect of over 45% in size
Outline: as §4
On the % scale 0 is the no-effect control and ±100 the full control effect.

[P]#[In]
inactive: Potency [1] | Potency [2] | outcome [3] | max response [4] 0.3% | Potency [5] | Potency [6] | Potency [7] | Potency [8] | Potency [9] | outcome [10] | Potency [11] | outcome [12] | Potency [13] | Potency [14] | Potency [15] | Potency [16] | Potency [17] | outcome [18]

NC1(c2ccccc2)CCCCC1
inactive: Potency [1] | Potency [2] | outcome [3] | max response [4] -3.55% | Potency [5] | Potency [6] | Potency [7] | Potency [8] | Potency [9] | outcome [10] | Potency [11] | outcome [12] | Potency [13] | Potency [14] | Potency [15] | Potency [16] | Potency [17] | Potency [19] | outcome [18] | Potency [20]

CC(C)[N+](C)(CCC(C(N)=O)(c1ccccc1)c1ccccc1)C(C)C
inactive: Potency [1] | Potency [2] | outcome [3] | max response [4] -2.84% | Potency [5] | Potency [6] | Potency [8] | Potency [9] | outcome [10] | Potency [11] | outcome [12] | Potency [13] | Potency [14] | Potency [15] | Potency [16] | Potency [17] | Potency [19] | outcome [18] | Potency [20]
active: Potency [7] 21.3 µM

CNC(=O)O/N=C(/CSC)C(C)(C)C
inactive: Potency [1] | Potency [2] | outcome [3] | max response [4] -0.61% | Potency [5] | Potency [6] | Potency [7] | Potency [8] | Potency [9] | outcome [10] | Potency [11] | outcome [12] | Potency [13] | Potency [14] | Potency [15] | Potency [16] | Potency [17] | Potency [19] | outcome [18] | Potency [20]

CC[C@@H](CO)NC(=O)[C@@H]1C=C2c3cccc4[nH]cc(c34)C[C@H]2N(C)C1
inactive: Potency [1] | Potency [2] | outcome [3] | max response [4] 1.11% | Potency [5] | Potency [6] | Potency [7] | Potency [8] | Potency [9] | outcome [10] | Potency [11] | outcome [12] | Potency [13] | Potency [14] | Potency [16] | Potency [17] | Potency [19] | outcome [18]

O=C(Cl)C(Cl)Cl
inactive: Potency [1] | Potency [2] | outcome [3] | max response [4] 1.34% | Potency [5] | Potency [6] | Potency [7] | Potency [8] | Potency [9] | outcome [10] | Potency [11] | outcome [12] | Potency [13] | Potency [14] | Potency [16] | Potency [17] | Potency [19] | outcome [18] | Potency [20]

CCNc1nc(NCC)nc(SC)n1
inactive: Potency [1] | Potency [2] | outcome [3] | max response [4] -13.3% | Potency [5] | Potency [6] | Potency [7] | Potency [8] | Potency [9] | outcome [10] | Potency [11] | outcome [12] | Potency [13] | Potency [14] | Potency [16] | Potency [17] | Potency [19] | outcome [18]

COc1ccc(CN2CCNCC2)c(OC)c1OC
inactive: Potency [1] | Potency [2] | outcome [3] | max response [4] 5.58% | Potency [5] | Potency [6] | Potency [7] | Potency [8] | Potency [9] | outcome [10] | Potency [11] | outcome [12] | Potency [13] | Potency [14] | Potency [15] | Potency [16] | Potency [17] | outcome [18]

C=C1C[C@@H]2[C@H](CC[C@]3(C)C(=O)CC[C@@H]23)[C@@]2(C)C=CC(=O)C=C12
inactive: Potency [1] | Potency [2] | outcome [3] | max response [4] 0.138% | Potency [5] | Potency [6] | Potency [7] | Potency [8] | Potency [9] | outcome [10] | Potency [11] | outcome [12] | Potency [13] | Potency [14] | Potency [15] | Potency [16] | Potency [17] | Potency [19] | Potency [20]

Cc1ccc(S(=O)(=O)N[C@@H](CCCCN)C(=O)CCl)cc1
inactive: Potency [1] | Potency [2] | outcome [3] | max response [4] 2.57% | Potency [5] | Potency [6] | Potency [7] | Potency [8] | Potency [9] | outcome [10] | Potency [11] | outcome [12] | Potency [13] | Potency [14] | Potency [16] | Potency [17] | outcome [18] | Potency [20]

CCN(CCO)CCO
inactive: Potency [1] | Potency [2] | outcome [3] | max response [4] 4.13% | Potency [5] | Potency [6] | Potency [7] | Potency [8] | Potency [9] | outcome [10] | Potency [11] | outcome [12] | Potency [13] | Potency [14] | Potency [15] | Potency [16] | Potency [17] | Potency [19] | outcome [18] | Potency [20]

CCC(C)(C#N)N=NC(C)(C#N)CC (centres undefined)
inactive: Potency [1] | Potency [2] | outcome [3] | max response [4] 2.46% | Potency [5] | Potency [6] | Potency [7] | Potency [8] | Potency [9] | outcome [10] | Potency [11] | outcome [12] | Potency [13] | Potency [14] | Potency [15] | Potency [16] | Potency [17] | outcome [18]

CCCCCCC1CCOC1=O (centres undefined)
inactive: Potency [1] | Potency [2] | outcome [3] | max response [4] -0.816% | Potency [5] | Potency [6] | Potency [7] | Potency [8] | Potency [9] | outcome [10] | Potency [11] | outcome [12] | Potency [13] | Potency [14] | Potency [15] | Potency [16] | Potency [17] | Potency [19] | outcome [18] | Potency [20]

CC(=NC#N)N(C)Cc1ccc(Cl)nc1
inactive: Potency [1] | Potency [2] | outcome [3] | max response [4] 8.58% | Potency [5] | Potency [6] | Potency [7] | Potency [8] | Potency [9] | outcome [10] | Potency [11] | outcome [12] | Potency [13] | Potency [14] | Potency [16] | Potency [17] | Potency [19] | outcome [18] | Potency [20]

CC(C)(N)Cc1ccccc1Cl
inactive: Potency [1] | Potency [2] | outcome [3] | max response [4] 1.76% | Potency [5] | Potency [6] | Potency [7] | Potency [8] | Potency [9] | outcome [10] | Potency [11] | outcome [12] | Potency [13] | Potency [14] | Potency [16] | Potency [17] | Potency [19] | outcome [18] | Potency [20]
